Source: PubChem BioAssay (Tox21)
Inconclusive results are not listed. Where a call stands in place of a potency, no number is given. The source made the active and inactive calls. Unless noted, how the calls were made is not given here.

Test: qHTS assay to identify small molecule antagonists of the estrogen related receptor signaling pathway with the pleiotropic PPARgamma coactivator (PGC) from Tox21 10K library (AID 1224841); further: actives are mostly falling curves and most rising ones were filed inactive; nearly all actives have a fitted effect of over 50% in size; further: potency means the concentration at half of the fitted maximal effect
Details: PGC/ERR reporter cell line, ONE-Glo luciferase, 18 h; series mostly up to 92.4 µM
In short: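 PGC/ERR cell line, 2,000 cells/well; 6 h pre-incubation 37 C/5% CO2; compounds (DMSO) pinned in; 18 h, 37 C; One-Glo, 30 min RT; luminescence.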
In the case of `CCOC(=O)C(C)Oc1ccc(Oc2nc3ccc(Cl)cc3o2)cc1` (centres undefined), the Potency is reported as “inactive”. For `Nc1ccc(Cl)cc1[N+](=O)[O-]`, the Potency was “inactive”. In the case of `CCCOc1ccc(S(=O)(=O)N2CCN(CC)CC2)cc1-c1nc2c(CC)n(Cc3ccccn3)nc2c(=O)[nH]1`, the Potency is reported as “inactive”. With `Nc1ccc(S(=O)(=O)O)cc1` the Potency was “inactive”. In the case of `CC(=O)Oc1ccc2c(c1)CC[C@@H]1[C@@H]2CC[C@]2(C)[C@@H](O)CC[C@@H]12`, the Potency is reported as “inactive”. For `N#C/C(=C1/SC[C@@H](c2ccc(Cl)cc2Cl)S1)n1ccnc1`, the Potency was 23.7 µM (active). For `O=C(O)Cc1ccc(-c2ccccc2)cc1`, the Potency was “inactive”. In the case of `NCC1CCCC(CN)C1` (centres undefined), the Potency is reported as “inactive”. With `O=C(O)c1ccccc1NCCc1ccccc1` the Potency was “inactive”. For `COCCOC(=O)C1=C(C)NC(C)=C(C(=O)OC/C=C/c2ccccc2)C1c1cccc([N+](=O)[O-])c1` (centres undefined), the Potency was 23.7 µM (active). With `CCOC(=O)c1ccccc1OC` the Potency was “inactive”. In the case of `C1COCO1`, the Potency is reported as “inactive”. With `Cc1ccc(/C=N/n2c(-c3ccccc3)csc2=S)cc1` the Potency was “inactive”. With `Cc1ccc(Nc2nccc(N(C)c3ccc4c(C)n(C)nc4c3)n2)cc1S(N)(=O)=O` the Potency was 23.7 µM (active). For `CCOC(=O)[C@@H](C)Oc1ccc(Oc2nc3ccc(Cl)cc3o2)cc1`, the Potency was “inactive”. With `CO[C@@]12[C@H](COC(N)=O)C3=C(C(=O)C(C)=C(N)C3=O)N1C[C@@H]1N[C@@H]12` the Potency was 23.7 µM (active). With `O=C(NCCCN1CCOCC1)c1ccc(Cl)cc1` the Potency was “inactive”. For `CC(C)CCCCCOC(=O)CCCCC(=O)OCCCCCC(C)C`, the Potency was “inactive”. With `CNC(=O)N(c1ccccc1)c1ccccc1` the Potency was “inactive”. In the case of `CCCCCCOC(=O)C(C)C`, the Potency is reported as “inactive”. With `CC(=O)OCC(=O)[C@H]1CC[C@H]2[C@@H]3CCC4=CC(=O)CC[C@]4(C)[C@H]3CC[C@]12C` the Potency was “inactive”. With `NC(=O)N(O)[C@@H]1C=C[C@H](Oc2cccc(Oc3ccc(F)cc3)c2)C1` the Potency was “inactive”.

Test: qHTS assay to identify small molecule agonists of the estrogen related receptor signaling pathway with the pleiotropic PPARgamma coactivator (PGC) from Tox21 10K library (AID 1224842; active means well fitted activation curve with a large enough effect in the repeat runs; further: nearly all actives have a fitted effect of over 15% in size)
Details: PGC/ERR reporter cell line, luciferase ONE-Glo, 18 h; series mostly up to 92.4 µM
In short: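 Luminescence from One-Glo (30 min, room temperature) measured after PGC/ERR cells had 18 h at 37 C with pinned compound (23 nL in DMSO). Cells had been seeded at 2,000 per well and pre-incubated 6 h.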
With `Cc1nccn1-c1ccc(Sc2cccc(C3(C(N)=O)CCOCC3)c2)cc1` the Potency was “inactive”. In the case of `N#C/C(=C1/SC[C@@H](c2ccc(Cl)cc2Cl)S1)n1ccnc1`, the Potency is reported as “inactive”. In the case of `O=C(O)Cc1ccc(-c2ccccc2)cc1`, the Potency is reported as “inactive”. With `NCC1CCCC(CN)C1` (centres undefined) the Potency was “inactive”. In the case of `CCCCC(CC)C(=O)OCCOCCOCCOCCOC(=O)C(CC)CCCC` (centres undefined), the Potency is reported as “inactive”. For `C1COCO1`, the Potency was “inactive”. For `Cc1ccc(Nc2nccc(N(C)c3ccc4c(C)n(C)nc4c3)n2)cc1S(N)(=O)=O`, the Potency was “inactive”. In the case of `CO[C@@]12[C@H](COC(N)=O)C3=C(C(=O)C(C)=C(N)C3=O)N1C[C@@H]1N[C@@H]12`, the Potency is reported as “inactive”. For `CC(C)CCCCCOC(=O)CCCCC(=O)OCCCCCC(C)C`, the Potency was “inactive”. For `CNC(=O)N(c1ccccc1)c1ccccc1`, the Potency was “inactive”. With `CCCCCCOC(=O)C(C)C` the Potency was “inactive”. In the case of `CC(=O)OCC(=O)[C@H]1CC[C@H]2[C@@H]3CCC4=CC(=O)CC[C@]4(C)[C@H]3CC[C@]12C`, the Potency is reported as “inactive”.
